HCV inh = blocks hepatitis C virus. Huh7.5.1 HCVcc-Cre infection, luciferase reporter, 44 h. Potency, µM (series often up to 41.8 µM), without a hit: top-dose activity change, negative = inhibition, most hits filed as inhibitors. hit rate 3.4% among 340,000; note: % is set by controls: 0 for no effect and ±100 for the full control effect
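Cells seeded at 1,000/well and cultured 4 h, then compounds added followed by HCVcc-Cre virus (~0.5 moi). After 44 h further culture, luciferase substrate was added, plates held 15 min at room temperature, and luminescence read for 15 sec.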
AMA1-RON2 inh = AMA1-RON2 (P. falciparum) interaction inhibition. AlphaScreen AMA1-biotinylated RON2 peptide binding. hit rate 0.2% among 360,000. Potency, µM (highest dose often 58.2 µM), without a hit: at the top dose activity change, negative = inhibition, most hits filed as inhibitors;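 note: 0% = vehicle wells and -100% = peptide control; nearly all actives have a fitted effect of over 45% in size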
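AMA1 (3D7) with his tag at 25 nM final met compounds first, then biotinylated RON2 peptide at 25 nM; detection used donor plus acceptor beads, 10 µg/mL apiece, read by AlphaScreen after 30 min at room temperature.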
NS1 inh = blocks influenza NS1 protein function; hit rate 0.4% among 270,000; Potency, µM (titrated, usually from 46.1 µM), for inactives: at the top dose activity, positive = more growth; calls by dose curve; note: actives are rising curves; nearly all actives have a fitted effect of over 50% in size
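Read-out: OD600 growth recovery of NS1-expressing budding yeast. Cells grown overnight at 30C in -URA glucose medium, washed, resuspended and diluted 1:100 in 2% galactose assay medium, pH 6.0. Same strain lacking NS1 served as positive control.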
SARS PLP yeast = SARS-CoV PLP inhibition in yeast; hit rate 0.19% among 330,000; Potency, µM (top dose mostly 32.9 µM), inactives show at the highest dose activity, positive = growth rescue, hits mostly activators; S. cerevisiae expressing SARS-CoV PLpro, growth rescue; calls by dose curve; note: 0% is about no effect; nearly all actives have a fitted effect of over 55% in size
Pf growth 96h = P. falciparum growth inhibition at 96 hours. P. falciparum luciferase reporter growth, 96 h. Potency, µM (highest dose often 28.7 µM), for the others: at the top dose activity change, negative = inhibition, hits mostly inhibitors. hit rate 6.9% among 320,000; note: % is set by controls: 0 for no effect and ±100 for the full control effect
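Luminescence readout: decreased luciferase signal marks inhibited growth of reporter-expressing P. falciparum in infected red cells (2% hematocrit, 0.05% parasitemia final), exposed to compound two generations (96 h, 37 C, 5% CO2).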
Pf growth 48h = inhibits P. falciparum growth in the first generation, 48 h | hit rate 5.9% among 310,000 | P. falciparum luciferase growth in erythrocytes, 48 h | Potency, µM (titrated, usually from 28.7 µM), for inactives: at the top dose activity change, negative = inhibition, usual class: inhibitors; note: % is set by controls: 0 for no effect and ±100 for the full control effect
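A one-generation exposure of luciferase-tagged malaria parasites in RPMI 1640/Albumax erythrocyte culture, 37 C and 5% CO2. Inhibition is inferred from decreased luminescence after adding detection reagent.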
Numbers without * were called inactive; ? = inconclusive; . = not tested or not shown; [ ] = dose if it differs, or a comment. Most compounds without a hit are left out; they make up all but 12% or so of the library. Unless noted, calls come from the whole dose curve; as a rule, active = well fitted curve in the direction sought with a large enough effect; inconclusive = small, poorly fitted or top-dose-only effect, or another doubt; inactive = no such curve, though single readings can be large; an effect the other way counts as inactive or inconclusive. Potency is the fitted concentration of half-maximal effect.

SMILES	HCV inh	AMA1-RON2 inh	NS1 inh	SARS PLP yeast	Pf growth 96h	Pf growth 48h
NNC(=O)c1nn(-c2ccccc2)cc1O	.	.	5.6%	10µM*	-1.5%	-4.4%
O=C(Nc1ccc(N2CCOCC2)cc1)c1ccc(Cl)c(S(=O)(=O)N2CCCCC2)c1	2.51µM*	-6.9%	.	-1.3%	?	10.4µM*
CCC(C(=O)O)n1cnc2scc(-c3ccc(C)c(C)c3)c2c1=O (configuration not stated)	-4.3%	0.0%	19.4%	-6.3%	?	?
CCOc1ccc(Br)cc1S(=O)(=O)NCc1ccncc1	-24.7%	10.2%	-5.9%	-2.9%	13.1µM*	-0.6%
O=C1NCCCC2c3cc(O)c4ccccc4c3OC12N1CCCCC1 (configuration not stated)	.	.	9.7%	-0.4%	19.6%	8.28µM*
CN(CC(=O)Nc1ccccc1Cl)C(=O)COC(=O)c1nc(Cl)c(Cl)c(Cl)c1Cl	?	-16.5%	-35.0%	-4.3%	0.0%	-4.5%
O=C(CSc1nc2ccccc2n1CC(=O)N1CCCC1)N1CCN(C(=O)c2ccco2)CC1	6.5%	10.6%	0.2%	-4.2%	6.57µM*	-15.6%
O=C(Cn1cc(COc2c(F)c(F)cc(F)c2F)nn1)c1ccc(O)cc1	19.2%	6.8%	.	.	.	.
COc1ccc(-n2cnc3c(sc4nc(N5CCOCC5)c5c(c43)CCCC5)c2=O)cc1	-11.9%	2.7%	.	1.8%	2.94µM*	-2.2%
CCCCCc1ccc(CC(=O)N2CCOCC2)cc1	3.4%	-0.3%	-4.3%	-1.4%	-27.6%	31.3%
COCCn1c(C)cc(/C=C2/NC(=O)N(Cc3ccc(C)cc3)C2=O)c1C	?	-9.7%	7.4%	-2.2%	?	?
CCN1CCC(O)(C#Cc2ccccc2)CC1	7.1%	18.8%	4.8%	-0.9%	-1.7%	-0.6%
COc1cc(OC)c(-c2nc3ccccc3s2)cc1OC	11.2µM*	0.3%	0.3%	-2.7%	?	-12.0%
CCn1c2ccccc2c2cc(CN3CCN(Cc4cc(OC)ccc4O)CC3)ccc21	?	12.6µM*	.	8.0%	52.7%	1.17µM*
Cc1ccc(C(=O)NC(=S)/C=C2\N(C)c3ccccc3C2(C)C)cc1	11.2µM*	?	6.1%	-37.7%	?	-17.1%
[O-]/C(=C(\C(=S)Nc1cccc2ccccc12)[n+]1ccccc1)c1ccc(Cl)s1	3.0%	-28.8%	?	16.7%	?	?
COc1ccc(C2=Nc3ccccc3N(C(=O)c3ccc(C(F)(F)F)cc3)C2C(=O)Nc2ccc3c(c2)OCCO3)cc1 (configuration not stated)	.	-5.4%	.	.	.	.
COCCN(CC(=O)NC1CCCCC1)C(=O)CCCC(=O)Nc1ccccn1	12.5%	5.1%	-0.2%	14.9%	?	-0.8%
CCC1C(=O)N=C(SCC(=O)Nc2ccc(C)cc2)N(c2ccccc2)C1=O (configuration not stated)	7.5%	8.7%	17.7%	0.2%	11.1%	3.3%
CCCNC(=O)C(Cc1ccc(OC)cc1)NC(=O)c1ccc(C#N)cc1 (configuration not stated)	3.16µM*	11.6%	.	-2.9%	?	69.0%
O=C(CCCCCn1c(=S)[nH]c2ccccc2c1=O)N1CCC2(CC1)OCCO2	-5.4%	42.8%	-9.5%	-1.8%	14.8%	8.28µM*
Cc1ccc(NC(=O)c2cc(S(=O)(=O)N3CCCCC3)ccc2N2CCOCC2)cc1F	-23.0%	-5.3%	2.8%	28.6%	.	11.7µM*
O=C(/C=C/c1ccco1)Nc1nc(-c2ccc(F)c(F)c2)cs1	10µM*	-3.8%	-1.2%	0.0%	0.7%	?
CC1CN(c2nnc(NC(=O)c3ccccc3)s2)CC(C)O1 (configuration not stated)	-26.7%	-1.5%	.	-6.7%	42.2%	20.0%
CC(=O)N1c2ccc(S(=O)(=O)N3CCCCC3)cc2CC1C(=O)Nc1ccc(F)cc1C (configuration not stated)	-30.0%	-0.3%	8.9%	0.2%	250.3%	-20.1%
SMILES	HCV inh	AMA1-RON2 inh	NS1 inh	SARS PLP yeast	Pf growth 96h	Pf growth 48h
O=C(NN1C(=O)NC2(CCCCC2)C1=O)c1ccc(-c2ccc(Cl)cc2)o1	11.2µM*	-5.5%[11.6 µM]	.	-0.8%	-5.0%	-19.0%
O=C(CSc1ccc2nnc(-c3cccc(F)c3)n2n1)NCc1ccco1	?	-9.9%	-2.0%	-0.9%	6.57µM*	?
Cc1cc(C)c(NC(=O)C2CCCN2C)c(C)c1 (configuration not stated)	13.9%	17.7%	4.3%	4.9%	8.28µM*	38.7%
Cc1cc(C)nc(SCc2nc3nc(C)cc(C)n3c2Br)n1	3.1%	-4.8%	-9.9%	0.8%	1.47µM*	10.4µM*
CN(C)C1(CNC(=O)C2CCN(S(=O)(=O)c3c(Cl)cccc3Cl)CC2)CCCCC1	-29.6%	2.7%	.	2.1%	-7.9%	?
CN(C)S(=O)(=O)N1CCC(Oc2cccc(C(=O)NC3CCCCC3)c2)CC1	5.62µM*	6.8%	-9.9%	14.0%	6.0%	-17.0%
O=C(Nc1cc(Cl)cc(Cl)c1)N1CCCC1	1.0%	2.4%	-92.1%	-4.7%	?	-95.3%
CC(=O)NC(CCCN1C(=O)c2ccccc2C1=O)c1nnn(C)n1 (configuration not stated)	4.2%	8.6%	6.7%	18.1%	-22.7%	14.4%
CCC1(C)Cc2nc3[nH]c(=S)n(-c4ccccc4)c(=O)c3cc2CO1 (configuration not stated)	-6.1%	48.7%	9.4%	-15.8%	7.38µM*	-6.3%
O=[N+]([O-])c1cccnc1N1CCC(c2cc(-c3ccc(Cl)cc3)n[nH]2)CC1	10µM*	-25.2%	-66.6%	-36.0%	?	.
Cc1ccc(S(=O)(=O)Nc2cccc3cccnc23)c([N+](=O)[O-])c1	?	-8.3%	-18.9%	-8.1%	0.7%	2.62µM*
O=c1[nH]c(/C=C/c2ccccc2)c([N+](=O)[O-])c(=O)[nH]1	20.8%	-1.5%	-7.8%	5.9%	10.4µM*	8.1%
CCCc1cc(C(=O)Nc2ccc(C(=O)c3ccc(F)cc3)cc2)n(C)n1	10µM*	-6.7%	-44.1%	-13.8%	?	?
O=C(N/N=C/c1ccc[nH]1)c1cccnc1	4.3%	107.1%	10.9%	-2.1%	173.3%	62.9%
CC(=O)NS(=O)(=O)c1ccc(NC(=O)C(C)NS(=O)(=O)/C=C/c2ccccc2)cc1 (configuration not stated)	19.9%	0.0%	.	-5.8%	.	.
COc1cccc(-c2cnc(C(O)c3ccc(Cl)c(F)c3)[nH]2)c1 (configuration not stated)	.	-12.7%	.	.	.	.
COC(=O)c1ccc(S(=O)(=O)N2CCc3ccccc32)cc1	-14.5%	1.5%	-17.4%	-4.5%	9.28µM*	2.4%
COc1ccc(CNCc2cccc(Oc3ccccc3)c2)cc1	?	-2.3%	.	-1.7%	3.7µM*	73.1%
OCC1(Cc2ccc(Cl)cc2)CCN(Cc2ccccc2F)CC1	-3.8%	0.0%	5.2%	0.3%	?	13.1µM*

High-throughput results (PubChem BioAssay)
